Drawing on PubChem BioAssay (NCI), this text covers growth for 8 compounds.

Each structure is given as a SMILES string. This is part of a sample that, as a whole, favours compounds with a hit. Of some 83,000 tested, about 20% had one in any assay.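 A percent growth of 40 corresponds to 60% growth inhibition; 0 means no net growth; -100 means all cells died. Active threshold: below 10.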 Unmarked numbers belong to inactive results. The source made the active and inactive calls.

Some test systems named below: SK-MEL-2 melanoma; EKVX NSCLC; SN12C renal; UO-31 renal; TK-10 renal; ACHN renal; CAKI-1 renal; A498 renal; CCRF-CEM leukemia; MOLT-4 leukemia; RPMI-8226 leukemia; OVCAR-8 ovarian; OVCAR-5 ovarian; OVCAR-4 ovarian; SK-OV-3 ovarian; IGROV1 ovarian; OVCAR-3 ovarian; HS 578T breast; NCI/ADR-RES ovarian.
Holding throughout (assay): NCI-60 one-dose screen, 48 h (100 = growth as untreated, 0 = no growth, -100 = all killed)
Holding throughout (settings): 10 µM unless noted

With `COCN1CCC2N(COC)CCC3N(COC)CCC1N23` (stereo unspecified), the growth in the assay on SK-MEL-2 melanoma is 107%; in the assay on EKVX NSCLC it was 108%; in the assay with SN12C renal, 89.6%; in the assay with UO-31 renal it was 107%; in the assay on TK-10 renal, 113%; in the assay on ACHN renal, 108%. Also, the growth with CAKI-1 renal is 102%; in the assay with A498 renal it was 113%; in the assay on CCRF-CEM leukemia, 104%; in the assay with MOLT-4 leukemia it was 111%; in the assay on RPMI-8226 leukemia it was 118%; in the assay with OVCAR-8 ovarian, 99%. The growth in the assay with OVCAR-5 ovarian was 103%; in the assay on OVCAR-4 ovarian it was 110%; in the assay on SK-OV-3 ovarian it was 101%; with IGROV1 ovarian, 126%; in the assay with OVCAR-3 ovarian it was 116%; in the assay on HS 578T breast, 124%. The growth with NCI/ADR-RES ovarian was 108%.
Take `CC1=NOC(=O)/C1=C\c1ccc(O)cc1`: the growth is 113% in the assay on SK-MEL-2 melanoma; 104% in the assay with EKVX NSCLC; 101% in the assay on SN12C renal; 85.7% with UO-31 renal; 102% in the assay with TK-10 renal; 101% in the assay on ACHN renal. Besides, the growth with CAKI-1 renal was 95.4%; in the assay on A498 renal it was 86.7%; with CCRF-CEM leukemia, 94.1%; with MOLT-4 leukemia, 102%; in the assay on RPMI-8226 leukemia, 109%; with OVCAR-8 ovarian, 98.3%. Besides, the growth in the assay with OVCAR-5 ovarian is 99.8%; in the assay with OVCAR-4 ovarian it was 106%; in the assay with SK-OV-3 ovarian, 103%; in the assay on IGROV1 ovarian, 104%; with OVCAR-3 ovarian, 103%; in the assay on HS 578T breast it was 98.3%. Further, the growth in the assay with NCI/ADR-RES ovarian was 106%.
`O=c1[nH]nc(-c2ccccc2)c2c(-c3ccccc3)onc12`: the growth in the assay on SK-MEL-2 melanoma is 30.7%; with EKVX NSCLC, 25.4%; in the assay on SN12C renal, 56.3%; in the assay on UO-31 renal, 16.9%; in the assay with TK-10 renal it was 62.5%; with ACHN renal, 47.5%. For the same compound, the growth in the assay with CAKI-1 renal is 28.7%; with A498 renal, 7.76% (active); in the assay with CCRF-CEM leukemia, 21.3%; in the assay with MOLT-4 leukemia, 30.2%; in the assay with RPMI-8226 leukemia, 19.5%; in the assay with OVCAR-8 ovarian it was 54.3%. In addition, the growth with OVCAR-5 ovarian was 58.7%; in the assay with OVCAR-4 ovarian, 64.1%; with SK-OV-3 ovarian it was 15.4%; with IGROV1 ovarian, 13.2%; in the assay with OVCAR-3 ovarian, -15.8% (active); in the assay on NCI/ADR-RES ovarian, 30.4%.
Consider `CN(C)CCCn1c(=O)c2ccccc2c2ccccc21`, for which the growth is 83.7% in the assay on SK-MEL-2 melanoma; 107% in the assay with EKVX NSCLC; 50.6% with SN12C renal; 53.6% with UO-31 renal; 79.3% with TK-10 renal; 42.2% in the assay with ACHN renal. The growth is 79.8% in the assay on CAKI-1 renal; 104% in the assay on A498 renal; 49.9% in the assay on CCRF-CEM leukemia; 51.6% in the assay with MOLT-4 leukemia; 59.9% in the assay on RPMI-8226 leukemia; 49.8% in the assay on OVCAR-8 ovarian. For the same compound, the growth was 73.3% in the assay with OVCAR-5 ovarian; 86.3% in the assay on OVCAR-4 ovarian; 92.3% in the assay with SK-OV-3 ovarian; 56.2% in the assay with IGROV1 ovarian; 96.5% in the assay with OVCAR-3 ovarian; 79.3% with HS 578T breast. Besides, the growth in the assay on NCI/ADR-RES ovarian is 78.3%.
As to `CCCCC1CCCCN1C(=O)OCC` (stereo unspecified), the growth is 101% with SK-MEL-2 melanoma; 122% with EKVX NSCLC; 103% in the assay on SN12C renal; 88.7% in the assay on UO-31 renal; 92.7% in the assay on TK-10 renal; 103% in the assay on ACHN renal. The growth in the assay on CAKI-1 renal is 101%; with A498 renal, 102%; with CCRF-CEM leukemia, 108%; with MOLT-4 leukemia, 115%; in the assay on RPMI-8226 leukemia it was 118%; with OVCAR-8 ovarian, 106%. For the same compound, the growth with OVCAR-5 ovarian was 98.4%; in the assay on OVCAR-4 ovarian it was 112%; in the assay with SK-OV-3 ovarian, 99.1%; in the assay on IGROV1 ovarian, 112%; in the assay on OVCAR-3 ovarian, 112%; in the assay on HS 578T breast, 116%. Besides, the growth in the assay with NCI/ADR-RES ovarian is 113%.
`COc1ccc(-c2nc(SCC(=O)Nc3nc(-c4ccccc4)cs3)[nH]c(=O)c2C#N)cc1`: the growth with SK-MEL-2 melanoma is 90.5%; in the assay on EKVX NSCLC, 101%; with SN12C renal, 108%; in the assay on UO-31 renal it was 59%; with TK-10 renal it was 117%; in the assay on ACHN renal it was 104%. Besides, the growth with CAKI-1 renal was 82.8%; in the assay on A498 renal, 80.4%; in the assay with CCRF-CEM leukemia it was 97.2%; in the assay on MOLT-4 leukemia, 89.9%; with RPMI-8226 leukemia it was 93%; with OVCAR-8 ovarian, 101%. In addition, the growth in the assay with OVCAR-5 ovarian was 84.6%; in the assay on OVCAR-4 ovarian it was 109%; with SK-OV-3 ovarian it was 81.6%; with IGROV1 ovarian it was 88.3%; with OVCAR-3 ovarian, 107%; in the assay with HS 578T breast, 78%. Besides, the growth in the assay with NCI/ADR-RES ovarian is 95.5%.
Regarding `Cc1cc(O)c(C2=NN(c3ccc(S(N)(=O)=O)cc3)C(c3ccccc3Cl)C2)cc1Cl` (stereo unspecified), the growth is 25.2% in the assay on SK-MEL-2 melanoma; -1.91% (active) with EKVX NSCLC; 18.8% in the assay with SN12C renal; 16.5% in the assay on UO-31 renal; 60.6% in the assay on TK-10 renal; 15.7% in the assay with ACHN renal. The growth in the assay with CAKI-1 renal is -3.01% (active); with A498 renal, 45.9%; in the assay on CCRF-CEM leukemia it was 9.09% (active); with MOLT-4 leukemia it was -31.6% (active); in the assay with RPMI-8226 leukemia, 11%; in the assay on OVCAR-8 ovarian, -14.5% (active). In addition, the growth is 18.1% in the assay with OVCAR-5 ovarian; 34.3% in the assay on OVCAR-4 ovarian; 44.5% with SK-OV-3 ovarian; 12.2% in the assay on IGROV1 ovarian; -13.1% (active) in the assay on OVCAR-3 ovarian; -4.47% (active) in the assay on HS 578T breast. In the assay with NCI/ADR-RES ovarian, the growth was -11% (active).
Take `COc1ccc(C2=NN(C(=O)c3cc(OC)c(OC)c(OC)c3)C(c3ccc(Cl)cc3)C2)cc1OC` (stereo unspecified): the growth with SK-MEL-2 melanoma is 39.5%; in the assay with EKVX NSCLC, 53.4%; with SN12C renal, 39.5%; in the assay on UO-31 renal it was 34.4%; with TK-10 renal, 25.4%; in the assay on ACHN renal, 43.3%. In addition, the growth in the assay with CAKI-1 renal was 26.6%; in the assay on A498 renal, -1.72% (active); in the assay on CCRF-CEM leukemia, -2.55% (active); in the assay with MOLT-4 leukemia, 9.1% (active); with RPMI-8226 leukemia it was -18.4% (active); in the assay with OVCAR-8 ovarian it was 34.4%. Besides, the growth in the assay with OVCAR-5 ovarian is 41.4%; in the assay with OVCAR-4 ovarian, 52%; in the assay with SK-OV-3 ovarian it was 25.8%; in the assay with IGROV1 ovarian, 36.7%; with OVCAR-3 ovarian, -35.2% (active); in the assay with HS 578T breast it was 0.152% (active). Also, the growth in the assay on NCI/ADR-RES ovarian is -36.3% (active).
